Measurements: PubChem BioAssay AID1159580 (chemical genetic matrix, 2015)
Several values for one entry are separate records, joined by “and”; a condition that tells them apart may be missing. Identical values can stand only once. Among all 5,500 compounds or so, about 2,000 (36%) were called active. Another 18% or so got no clear call; they are omitted. No stated cut-off is given here; in the data, active means normalized growth mostly below about 0.91 (no sharp cut-off); inconclusive means no clear call, values can overlap the other calls; inactive means mostly above about 0.92. Some of the results follow.

Experiment: chemical genetic growth profiling, strain panel (AID 1159580);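 further: tested at 20 µM; growth read once vehicle control cultures reached saturation at 30 °C; 1 = growth at the plate median or of vehicle wells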
Details: S. cerevisiae deletion strains, growth OD

Measured: normalized growth

C[C@H]1C(=O)CCC2[C@]3(C)CC[C@@]4(C)C5CC(C)(C)CC[C@]5(C)CC[C@]4(C)C3CC[C@@]21C (stereo partly drawn)
active: locus YBR021W, strain FUR4, stronger effect = lower value 0.713 | locus YDL192W, strain arf1, stronger effect = lower value 0.901 | locus YKR001C, strain vps1, stronger effect = lower value 0.876 | locus YNR052C, strain pop2, stronger effect = lower value 0.851
inactive: locus YAL021C, strain ccr4, stronger effect = lower value 0.979 | locus YAL026C, strain drs2, stronger effect = lower value 1.02 | locus YAL030W, strain snc1, stronger effect = lower value 1 | locus YBL061C, strain skt5, stronger effect = lower value 1 | locus YBR009C, strain hhf1, stronger effect = lower value 1.02 | locus YBR023C, strain chs3, stronger effect = lower value 1 | locus YBR171W, strain sec66, stronger effect = lower value 1 | locus YBR229C, strain ROT2, stronger effect = lower value 1.02 | locus YBR231C, strain swc5, stronger effect = lower value 0.997 | locus YBR279W, strain paf1, stronger effect = lower value 1.01 | locus YCL011C, strain gbp2, stronger effect = lower value 1.01 | locus YCL016C, strain dcc1, stronger effect = lower value 1 | locus YCL029C, strain bik1, stronger effect = lower value 0.968 | locus YCL061C, strain MRC1, stronger effect = lower value 1.01 | locus YCL069W, strain vba3, stronger effect = lower value 1.01 | locus YCR088W, strain abp1, stronger effect = lower value 1.01 | locus YDL005C, strain med2, stronger effect = lower value 0.995 | locus YDL035C, strain GPR1, stronger effect = lower value 0.983 | locus YDL040C, strain nat1, stronger effect = lower value 1.01 | locus YDL074C, strain BRE1, stronger effect = lower value 0.955 | locus YDL101C, strain DUN1, stronger effect = lower value 1.02 | locus YDL134C, strain PPH21, stronger effect = lower value 0.97 | locus YDL185W, strain tfp1, stronger effect = lower value 1.02 | locus YDR001C, strain nth1, stronger effect = lower value 1 | locus YDR069C, strain doa4, stronger effect = lower value 0.992 | locus YDR101C, strain arx1, stronger effect = lower value 0.981 | locus YDR137W, strain rgp1, stronger effect = lower value 0.987 | locus YDR159W, strain sac3, stronger effect = lower value 0.981 | locus YDR162C, strain NBP2, stronger effect = lower value 0.857 | locus YDR195W, strain ref2 0.966 | locus YDR297W, strain sur2, stronger effect = lower value 0.996 | locus YDR318W, strain mcm21, stronger effect = lower value 0.991 | locus YDR334W, strain swr1, stronger effect = lower value 1 | locus YDR335W, strain msn5, stronger effect = lower value 1.02 | locus YDR388W, stronger effect = lower value 1 | locus YDR392W, strain spt3, stronger effect = lower value 0.934 | locus YDR502C, strain sam2, stronger effect = lower value 0.97 | locus YEL003W, strain gim4, stronger effect = lower value 1.01 | locus YEL037C, strain rad23, stronger effect = lower value 0.999 | locus YEL061C, strain CIN8 (second series), stronger effect = lower value 1.01 | locus YEL061C, strain CIN8, stronger effect = lower value 1.02 | locus YER015W, strain faa2, stronger effect = lower value 1.01 | locus YER016W, strain bim1, stronger effect = lower value 0.994 | locus YER110C, stronger effect = lower value 1.01 | locus YER111C, strain swi4, stronger effect = lower value 0.998 | locus YER155C, strain BEM2 (second series), stronger effect = lower value 0.995 | locus YER155C, strain BEM2, stronger effect = lower value 1.03 | locus YER167W, strain BCK2, stronger effect = lower value 0.98 | locus YFR010W, strain ubp6, stronger effect = lower value 1.01 | locus YGL078C, strain dbp3, stronger effect = lower value 1.04 | locus YGL086W, strain mad1, stronger effect = lower value 0.974 | locus YGL167C, strain pmr1, stronger effect = lower value 1 | locus YGL173C, strain kem1, stronger effect = lower value 1.01 | locus YGL227W, strain vid30, stronger effect = lower value 1 | locus YGL240W, strain doc1, stronger effect = lower value 0.978 | locus YGL248W, strain PDE1, stronger effect = lower value 0.978 | locus YGL253W, strain hxk2, stronger effect = lower value 1.03 | locus YGR135W, strain pre9, stronger effect = lower value 1.01 | locus YGR252W, strain gcn5, stronger effect = lower value 0.902 | locus YHR013C, strain ard1, stronger effect = lower value 1.01 | locus YHR027C, strain rpn1, stronger effect = lower value 1.01 | locus YHR030C, strain SLT2, stronger effect = lower value 1.04 | locus YHR079C, strain IRE1 (second series), stronger effect = lower value 1.02 | locus YHR079C, strain IRE1, stronger effect = lower value 1.04 | locus YHR094C, strain hxt1, stronger effect = lower value 1.01 | locus YHR129C, strain ARP1, stronger effect = lower value 1 | locus YHR142W, strain chs7, stronger effect = lower value 1.03 | locus YHR200W, strain rpn10, stronger effect = lower value 0.951 | locus YIL066C, strain RNR3, stronger effect = lower value 0.969 | locus YIL073C, strain SPO22, stronger effect = lower value 1.02 | locus YIL125W, strain kgd1, stronger effect = lower value 1 | locus YIR030C, strain dcg1, stronger effect = lower value 1.02 | locus YJL092W, strain hpr5, stronger effect = lower value 1.01 | locus YJL095W, strain BCK1 (second series), stronger effect = lower value 0.999 | locus YJL095W, strain BCK1, stronger effect = lower value 0.936 and 1.01 | locus YJL115W, strain asf1, stronger effect = lower value 1 | locus YJL129C, strain trk1, stronger effect = lower value 1.01 | locus YJL134W, strain LCB3, stronger effect = lower value 1.03 | locus YJL154C, strain vps35, stronger effect = lower value 1 | locus YJL164C, strain tpk1, stronger effect = lower value 1.01 | locus YJL166W, strain qcr8, stronger effect = lower value 1 | locus YJL168C, strain set2, stronger effect = lower value 1.02 | locus YJL187C, strain SWE1 (second series), stronger effect = lower value 0.995 | locus YJL187C, strain SWE1, stronger effect = lower value 1 | locus YJR043C, strain POL32, stronger effect = lower value 0.949 | locus YJR066W, strain TOR1, stronger effect = lower value 0.984 | locus YKL009W, strain mrt4, stronger effect = lower value 1.03 | locus YKL068W, stronger effect = lower value 1.02 | locus YKL085W, strain MDH1 (second series), stronger effect = lower value 1.01 | locus YKL085W, strain MDH1, stronger effect = lower value 1.01 | locus YKL160W, strain elf1, stronger effect = lower value 1.01 | locus YKL190W, strain CNB1, stronger effect = lower value 1.02 | locus YKR026C, strain gcn3, stronger effect = lower value 0.999 | locus YKR091W, strain srl3, stronger effect = lower value 1.01 | locus YLL001W, strain dnm1, stronger effect = lower value 1 | locus YLL026W, stronger effect = lower value 1 | locus YLL041C, strain sdh2, stronger effect = lower value 1.01 | locus YLR027C, strain aat2, stronger effect = lower value 1 | locus YLR039C, strain RIC1, stronger effect = lower value 0.738 | locus YLR058C, strain SHM2, stronger effect = lower value 0.994 | locus YLR102C, strain apc9, stronger effect = lower value 1.02 | locus YLR113W, strain HOG1, stronger effect = lower value 0.965 | locus YLR221C, strain rsa3, stronger effect = lower value 0.995 | locus YLR258W, strain gsy2, stronger effect = lower value 1 | locus YLR262C, strain YPT6 (second series), stronger effect = lower value 1.01 | locus YLR268W, strain sec22, stronger effect = lower value 0.985 | locus YLR320W, strain mms22, stronger effect = lower value 1.01 | locus YLR342W, strain FKS1 (second series), stronger effect = lower value 0.992 | locus YLR342W, strain FKS1, stronger effect = lower value 1 | locus YLR357W, strain rsc2, stronger effect = lower value 0.977 | locus YLR370C, strain arc18, stronger effect = lower value 1.02 | locus YLR371W, strain rom2, stronger effect = lower value 1 | locus YLR384C, strain iki3, stronger effect = lower value 0.978 | locus YLR418C, strain cdc73, stronger effect = lower value 0.876 | locus YML016C, strain PPZ1, stronger effect = lower value 1.01 | locus YML032C, strain rad52, stronger effect = lower value 0.953 | locus YML120C, strain ndi1, stronger effect = lower value 0.998 | locus YML124C, strain tub3, stronger effect = lower value 1.02 | locus YMR058W, strain fet3, stronger effect = lower value 1.02 | locus YMR078C, strain ctf18, stronger effect = lower value 1.01 | locus YMR125W, strain sto1, stronger effect = lower value 0.995 | locus YMR129W, stronger effect = lower value 0.996 | locus YMR205C, strain PFK2, stronger effect = lower value 1.02 | locus YMR223W, strain ubp8, stronger effect = lower value 0.994 | locus YMR231W, strain pep5, stronger effect = lower value 0.996 | locus YMR263W, strain SAP30, stronger effect = lower value 1.02 | locus YMR307W, strain GAS1, stronger effect = lower value 1.04 | locus YNL067W, strain RPL9B, stronger effect = lower value 1.02 | locus YNL071W, strain lat1, stronger effect = lower value 1.01 | locus YNL153C, strain GIM3, stronger effect = lower value 1.01 | locus YNL183C, strain NPR1, stronger effect = lower value 0.981 | locus YNL209W, strain ssb2, stronger effect = lower value 1.02 | locus YNL233W, strain BNI4, stronger effect = lower value 1.01 | locus YNL248C, strain rpa49, stronger effect = lower value 0.919 | locus YNL250W, strain rad50, stronger effect = lower value 1.03 | locus YNL271C, strain bni1, stronger effect = lower value 1.01 | locus YNL298W, strain CLA4, stronger effect = lower value 0.993 | locus YNL307C, strain MCK1, stronger effect = lower value 0.984 | locus YNL322C, strain KRE1 (second series), stronger effect = lower value 0.985 | locus YNR049C, strain mso1, stronger effect = lower value 0.994 | locus YOL006C, strain TOP1, stronger effect = lower value 0.757 | locus YOL012C, strain htz1 1.29 | locus YOL147C, strain pex11, stronger effect = lower value 0.987 | locus YOR001W, strain rrp6, stronger effect = lower value 0.98 | locus YOR061W, strain CKA2, stronger effect = lower value 0.985 | locus YOR069W, strain VPS5, stronger effect = lower value 1.01 | locus YOR070C, strain gyp1, stronger effect = lower value 0.996 | locus YOR080W, strain dia2, stronger effect = lower value 1 | locus YOR083W, strain WHI5, stronger effect = lower value 1.01 | locus YOR106W, strain vam3, stronger effect = lower value 1.02 | locus YOR136W, strain idh2, stronger effect = lower value 0.994 | locus YOR144C, strain elg1, stronger effect = lower value 1 | locus YOR184W, strain ser1, stronger effect = lower value 0.967 | locus YOR231W, strain MKK1, stronger effect = lower value 0.985 | locus YOR265W, strain rbl2, stronger effect = lower value 0.993 | locus YOR270C, strain vph1, stronger effect = lower value 1.05 | locus YOR290C, strain snf2, stronger effect = lower value 0.991 | locus YOR316C, strain cot1, stronger effect = lower value 1.01 | locus YPL051W, strain arl3, stronger effect = lower value 0.999 | locus YPL055C, strain LGE1, stronger effect = lower value 0.938 | locus YPL078C, strain atp4, stronger effect = lower value 1.03 | locus YPL106C, strain sse1, stronger effect = lower value 0.989 | locus YPL240C, strain hsp82, stronger effect = lower value 0.997 | locus YPL256C, strain CLN2, stronger effect = lower value 1.05 | locus YPR119W, strain clb2, stronger effect = lower value 1.02 | locus YPR141C, strain kar3, stronger effect = lower value 1.02 | locus YPR163C, strain tif3, stronger effect = lower value 0.993 | locus YPR167C, strain met16, stronger effect = lower value 1.01 | strain wtn01, stronger effect = lower value 0.948
